Source: PubChem BioAssay
Compounds with a hit are over-represented: about 2.7% of the library has one in this group of screens.
HSP90 refold inh: blocks HSP90-mediated luciferase refolding in reticulocyte lysate; inhibition, % at 5.6 µM; Rabbit reticulocyte lysate, luciferase refolding luminescence, 3 h; 0.91% of 290,000 active;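 active = inhibition above the screen-wide mean plus 3 SD, computed separately per campaign, cut at about 16% in these data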;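 also: inhibitors lower the luminescence because luciferase stays unfolded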
SENP8 block-1: blocks the human protease SENP8; 1.2% of 330,000 active; Q96LD8; inhibition, % at 10 µM; AID 2540; purified SENP8, Z-RLRGG-aminoluciferin cleavage, luminescence; in the data active = inhibition above about 50%
Target sequence (Q96LD8 whole entry, looked up): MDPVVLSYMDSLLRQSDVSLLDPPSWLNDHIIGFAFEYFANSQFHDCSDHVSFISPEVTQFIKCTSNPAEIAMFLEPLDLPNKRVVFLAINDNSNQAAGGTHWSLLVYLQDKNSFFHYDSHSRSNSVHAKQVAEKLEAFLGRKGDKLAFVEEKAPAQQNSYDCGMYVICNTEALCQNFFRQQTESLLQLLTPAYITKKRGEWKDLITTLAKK
SENP8 block-2: inhibitors of human SENP8 protease | Q96LD8 | recombinant SENP8, Nedd8 substrate fluorescence | inhibition, % at 20 µM | 0.64% of 360,000 active; in the data active = inhibition mostly above about 40%, no sharp cut-off; inactive = mostly below about 27%
SENP7 inh: SENP7 protease inhibition; Q9BQF6; recombinant SENP7, Z-RLRGG-aminoluciferin luminescence, 40 min; inhibition, % at 5 µM; 1.5% of 330,000 active;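 active = inhibition above about 50% at the single test dose, limit read from the data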
SENP6 block: inhibitors of human SENP6 protease; Recombinant SENP6 catalytic domain, aminoluciferin luminescence; inhibition, % at 10 µM; 1.8% of 330,000 active;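 active = inhibition above about 50% at the single tested dose, limit read from the data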
HSP90 confirm: HSP90 inhibition, confirmation assay. shares compounds with HSP90 refold inh. rabbit reticulocyte lysate, luciferase refolding luminescence, 3 h. inhibition, % at 5.9 µM. 64% of 2,300 active. AID 1846; in the data active = inhibition above about 18%
luciferase ctr: counter-screen for HSP90 inhibitors: inhibitors of firefly luciferase; shares compounds with HSP90 refold inh; purified native firefly luciferase, luminescence; inhibition, % at 5.9 µM; 48% of 2,300 active; AID 1847;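 active = inhibition above the mean inhibition of all tested sample wells plus 3 SD, cut at about 10% in these data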
SENP8 conf-1: human SENP8 inhibition, confirmed | shares compounds with SENP7 inh | 40% of 6,200 active | inhibition, % at 12.5 µM | Recombinant SENP8, Z-RLRGG-aminoluciferin luminescence, 60 min;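 active = mean inhibition across replicates above about 50%, limit read from the data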
SENP6 confirm: confirmation of human SENP6 protease inhibitors. shares compounds with SENP7 inh. recombinant SENP6, Z-RLRGG-aminoluciferin luminescence. inhibition, % at 12.5 µM. 58% of 6,200 active. AID 488915
SENP7 conf: human SENP7 inhibition, confirmed; shares compounds with SENP7 inh; 69% of 6,200 active; AID 488917; recombinant SENP7, Z-RLRGG-aminoluciferin luminescence, 40 min; inhibition, % at 12.5 µM
Casp3 select: caspase-3 inhibition (SENP selectivity assay); shares compounds with SENP7 inh; purified caspase-3, Z-DEVD-aminoluciferin luminescence, 60 min; inhibition, % at 12.5 µM; 60% of 6,200 active;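 active = mean inhibition above about 50%, limit read from the data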
Target sequence (P42574 28-227 limits assumed): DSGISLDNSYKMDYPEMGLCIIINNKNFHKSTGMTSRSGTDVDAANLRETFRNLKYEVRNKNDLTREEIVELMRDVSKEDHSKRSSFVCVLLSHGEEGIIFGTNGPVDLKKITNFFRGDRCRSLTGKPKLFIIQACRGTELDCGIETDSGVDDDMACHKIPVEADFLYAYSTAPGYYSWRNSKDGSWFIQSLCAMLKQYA
SENP luc ctr: luminescence interference (SENP counter-screen); Pre-incubated SENP8/Z-RLRGG-aminoluciferin, luciferase luminescence interference; 39% of 6,200 active; shares compounds with SENP7 inh; AID 488919; inhibition, % at 12.5 µM;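 active = mean inhibition above about 50% when retested at one dose, limit read from the data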
SENP8 conf-2: confirmation of human SENP8 protease inhibitors; shares compounds with SENP8 block-2; purified SENP8, Nedd8-AMC/pro-Nedd8 cleavage fluorescence, 30 min; inhibition, % at 25 µM; 15% of 1,400 active; AID 624319; in the data active = inhibition mostly above about 39%, no sharp cut-off; inactive = mostly below about 34%
Of the large screens only hits and unclear results are named; the others gave an inactive call (follow-up assays come after a bar, where shown).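 The calls were made as follows, unless noted: active = mean inhibition above about 50% in the one-dose retest (limit read from the data); inactive = the rest.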

O=C(Nc1cccnc1N1CCOCC1)c1cc2ccccc2oc1=O	none (no result: HSP90 refold inh)
COc1cc(Br)c(C(=O)c2nccc3cc(OC)c(OC)cc23)cc1OC	HSP90 refold inh 42, SENP8 block-1 95, SENP8 block-2 113, SENP7 inh 92, SENP6 block 90 | HSP90 confirm 19 | luciferase ctr inactive | SENP8 conf-2 101
O=[N+]([O-])C1=CC=C2C(=NC3(CCCCC3)N2O)C1=NC1CCCCC1	none
Cc1ccc2oc(-c3cccc(N)c3)nc2c1	HSP90 refold inh 33.3, SENP8 block-1 93.9, SENP7 inh 98.1, SENP6 block 96.9 | HSP90 confirm 43.2 | luciferase ctr 38.3 | SENP8 conf-1 inactive | SENP6 confirm 96.6 | SENP7 conf 102.5 | Casp3 select 94.2 | SENP luc ctr 58.5
Nc1ccc(Cc2ccc(N)c(O)c2)cc1O	HSP90 refold inh 24, SENP8 block-2 48 (no result: SENP8 block-1, SENP7 inh, SENP6 block) | HSP90 confirm inactive | luciferase ctr inactive | SENP8 conf-2 inactive
CN1/C(=C\C(=O)c2cccnc2)Sc2ccccc21	none
Cc1ccc(NC(=O)C(C)[n+]2ccccc2)cc1[N+](=O)[O-] (stereo not drawn)	none
Cc1nn(-c2ccccc2)c(Cl)c1/C=N/NC(=O)c1[nH]ncc1Br	HSP90 refold inh 33.0, SENP8 block-1 91.6, SENP7 inh 94.7, SENP6 block 92.2 | HSP90 confirm 45.8 | luciferase ctr 39.2 | SENP8 conf-1 inactive | SENP6 confirm 94.5 | SENP7 conf 101.6 | Casp3 select 95.1 | SENP luc ctr inactive
Cc1ccc(C(=O)/C=C\Nc2ccc(C)c(C)c2)cc1	none
O=c1cc(-c2cccc([N+](=O)[O-])c2)[nH][nH]1	HSP90 refold inh 24, SENP8 block-2 43 | HSP90 confirm inactive | luciferase ctr inactive | SENP8 conf-2 inactive
CCN1C(=O)/C(=C2\SC(N3CCOCC3)=NC2=O)c2ccccc21	none
COc1ccc2c(c1)Cc1sc(NC(C)=O)nc1-2	HSP90 refold inh 32, SENP8 block-1 73, SENP8 block-2 67, SENP7 inh 62, SENP6 block 81 | HSP90 confirm inactive | luciferase ctr inactive | SENP8 conf-1 inactive | SENP6 confirm 52 | SENP7 conf 76 | Casp3 select 54 | SENP luc ctr inactive | SENP8 conf-2 66
COc1ccc(-c2cc(=O)[nH][nH]2)cc1	HSP90 refold inh 34, SENP8 block-2 42 | HSP90 confirm inactive | luciferase ctr inactive | SENP8 conf-2 inactive
O=C(NC(=S)Nc1cccc2c(O)cccc12)c1ccccc1[N+](=O)[O-]	HSP90 refold inh 35, SENP8 block-2 47 | HSP90 confirm inactive | luciferase ctr inactive | SENP8 conf-2 inactive
O=C1Cc2ccccc2N1c1c(Cl)cccc1Cl	none
O=c1cc(-c2ccc(Cl)cc2)[nH][nH]1	HSP90 refold inh 29, SENP8 block-2 43 | HSP90 confirm inactive | luciferase ctr inactive | SENP8 conf-2 inactive
Cc1[nH][nH]c(=O)c1C(c1ccc(-c2ccc(Cl)c(Cl)c2)o1)c1c(C)[nH][nH]c1=O	HSP90 refold inh 18, SENP8 block-2 74 | HSP90 confirm inactive | luciferase ctr inactive | SENP8 conf-2 63
